20 molecules from PubChem BioAssay (EPA / NIEHS) can be followed below.

“And” between values parts separate entries of the source, which are not always exact repeats. Equal values may be shown once. Where a structure was tested more than once in an assay, its records may differ in their call. The source made the active and inactive calls. Rule for the calls: active = hit-call score of the fitted dose curve at least 0.9, where 1 is the maximum; inactive = score below 0.9.

The nature of experiment [1]: ATG_NFI_CIS: Attagene CIS-FACTORIAL HepG2 Assay for human Nuclear Factor I (NFI) (AID 2282989). Particulars: HepG2 cis-regulatory reporter, NFI response element transcription; actives raise or lower the signal. In a few lines: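 Transfected HepG2 liver cells, exposed 24 h, supplied total RNA for oligo(dT) reverse transcription and reporter-specific PCR. Labelled, HpaI-cut fragments were sized by capillary electrophoresis; DMSO set the baseline for bidirectional fitting.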

Experiment [2] in a line: ATG_NF_kB_CIS: Attagene CIS-FACTORIAL HepG2 Assay for human Nuclear Factor Kappa B (NF-kB) (AID 2282991). Particulars: HepG2 Attagene cis-factorial NF-kB reporter mRNA; actives raise or lower the signal. In a few lines:
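HepG2 cells transiently transfected with multiplexed cis-element reporter units measuring endogenous transcription factor activity; reporter mRNA read 24 h after dosing by RT-PCR, fluorescent labelling, HpaI digestion and capillary electrophoresis. Bidirectional fit against DMSO baseline.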

A short description of experiment [3]: ATG_NRF2_ARE_CIS: Attagene CIS-FACTORIAL HepG2 Assay for human Nuclear Factor Erythroid 2 Related Factor 2 (NFR2) response to Antioxidant Response Elements (ARE) (AID 2282992).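 For AC50: reporter mRNA level measured by RT-PCR and capillary electrophoresis fluorescence.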 As to conditions: HepG2 Attagene ARE/NRF2 reporter, transcription factor activity; actives raise or lower the signal. The essentials:
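Transient MRTU transfection of HepG2; 24 h compound exposure; TriZol RNA, RT with oligo(dT), PCR, 6-FAM primer extension, HpaI cut, CE. Bidirectional fit vs DMSO.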

Experiment [4] can be described thus: ATG_Oct_MLP_CIS: Attagene CIS-FACTORIAL HepG2 Assay for human Octamer-Binding Transcription Factor (Oct) (AID 2282993). As to conditions: HepG2 Attagene cis-factorial Oct reporter, mRNA; actives raise or lower the signal. In a few lines: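 Using HepG2 cells bearing transfected cis-reporter constructs, mRNA induction was read after 24 h by fluorescent RT-PCR and capillary electrophoresis, with DMSO defining baseline for gain- or loss-of-signal fits.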

Experiment [5] concerns the target Cellular tumor antigen p53 (Homo sapiens) (UniProt P04637). Nature of the experiment: ATG_p53_CIS: Attagene CIS-FACTORIAL HepG2 Assay for human p53 Transcription Factor (AID 2282994). As to conditions: HepG2 p53 cis-element reporter, Attagene mRNA; actives raise or lower the signal. The essentials:
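HepG2, transient MRTU transfection (cis promoter elements, endogenous TFs); 24 h dosing; RNA isolation, RT-PCR, 6-FAM primer extension, HpaI digest, CE fluorescence; bidirectional fit vs DMSO.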

A short description of experiment [6]: BSK_3C_TissueFactor: BioMAP Diversity Plus: 3C Assay for Tissue Factor Biomarker Activity (AID 2282997). Particulars: BioMAP 3C HUVEC, tissue factor biomarker readout; actives raise or lower the signal. In a few lines:
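ELISA read-out of Tissue Factor levels on human umbilical vein endothelium collected 24 h after chemical dosing. Gain or loss of signal was fitted relative to DMSO.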

Experiment [7] is described as follows: BSK_3C_uPAR: BioMAP Diversity Plus: 3C Assay for Urokinase-type plasminogen activator receptor (uPAR) Biomarker Activity (AID 2282998). As to conditions: BioMAP 3C HUVEC, uPAR biomarker ELISA; actives raise or lower the signal. The essentials:
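In this endothelial cell-based assay, human umbilical vein primary cells were treated with chemicals and harvested at 24 h. uPAR was quantified using ELISA, with gains or losses fitted relative to DMSO controls.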
Background: In an ELISA, binding on a coated surface is turned into a signal by an enzyme label.

Experiment [8] can be described thus: BSK_3C_VCAM1: BioMAP Diversity Plus: 3C Assay for Vascular cell adhesion molecule 1 (VCAM1) Biomarker Activity (AID 2282999). Particulars: BioMAP 3C HUVEC, VCAM1 ELISA, cytokine-stimulated; actives raise or lower the signal. The essentials:
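Endothelial cells from human umbilical vein are treated with test chemical. At 24 h, VCAM-1 is measured by ELISA, and responses in either direction are fitted relative to DMSO.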

Experiment [9] can be described thus: BSK_4H_Eotaxin3: BioMAP Diversity Plus: 4H Assay for Eotaxin 3 Biomarker Activity (AID 2283000).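 For outcome: CCL26 protein level quantified by ELISA in parallel with SRB cytotoxicity check.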 Particulars: primary human endothelial cells (HUVEC); actives raise or lower the signal. In a few lines:
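Chemicals were added to human umbilical vein endothelium cultures, and Eotaxin-3 was quantified by ELISA at 24 h. Values were derived by bidirectional fitting with DMSO serving as negative control and activity baseline.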

The target of experiment [10] is Myc proto-oncogene protein (Homo sapiens) (UniProt P01106). The experiment in a line: ATG_Myc_CIS: Attagene CIS-FACTORIAL HepG2 Assay for human Myelocytomatosis (Myc) Proto-Oncogene Transcription Factor (AID 2282990). As to conditions: HepG2, Attagene cis-reporter transcription factor activity; actives raise or lower the signal. In a few lines: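 Cells of the HepG2 human liver line bear multiple cis-driven reporter transcription units. Reporter mRNA after 24 h exposure is reverse-transcribed, amplified, labelled and resolved by capillary electrophoresis, with gain- or loss-of-signal fitting relative to DMSO.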
Chain of Myc proto-oncogene protein (Homo sapiens) (P01106 whole entry, looked up): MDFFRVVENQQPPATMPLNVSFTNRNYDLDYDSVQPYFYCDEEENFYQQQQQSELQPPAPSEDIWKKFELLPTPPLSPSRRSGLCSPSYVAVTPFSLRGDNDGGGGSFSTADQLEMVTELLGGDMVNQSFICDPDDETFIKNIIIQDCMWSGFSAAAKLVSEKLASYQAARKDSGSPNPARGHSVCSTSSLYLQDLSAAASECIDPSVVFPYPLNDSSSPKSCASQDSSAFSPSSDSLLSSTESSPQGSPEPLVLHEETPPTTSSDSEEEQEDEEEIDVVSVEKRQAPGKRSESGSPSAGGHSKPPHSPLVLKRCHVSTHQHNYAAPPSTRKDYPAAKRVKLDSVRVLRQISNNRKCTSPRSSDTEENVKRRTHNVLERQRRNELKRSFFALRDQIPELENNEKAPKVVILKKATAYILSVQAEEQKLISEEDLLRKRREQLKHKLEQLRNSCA

Chain of Cellular tumor antigen p53 (Homo sapiens) (P04637 whole entry, looked up): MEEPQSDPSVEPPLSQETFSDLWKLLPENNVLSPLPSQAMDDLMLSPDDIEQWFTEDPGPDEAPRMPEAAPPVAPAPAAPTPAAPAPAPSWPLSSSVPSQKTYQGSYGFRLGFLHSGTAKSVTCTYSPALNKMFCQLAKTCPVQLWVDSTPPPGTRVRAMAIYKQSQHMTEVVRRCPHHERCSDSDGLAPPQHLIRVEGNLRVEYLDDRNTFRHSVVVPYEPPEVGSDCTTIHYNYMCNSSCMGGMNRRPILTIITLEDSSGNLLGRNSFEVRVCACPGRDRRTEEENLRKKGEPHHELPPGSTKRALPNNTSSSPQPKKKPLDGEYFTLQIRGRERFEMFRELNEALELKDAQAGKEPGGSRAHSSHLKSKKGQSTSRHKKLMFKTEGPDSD

Turning to `O=C(O)c1ccccc1C(=O)OCc1ccccc1`, the call in experiment [1], in experiment [2], in [3], in experiment [4], in experiment [5] and in experiment [6] was inactive. In addition, the result in experiment [7] and in experiment [8] was inactive.

Regarding `CCCCOC(=O)CC(CC(=O)OCCCC)(OC(C)=O)C(=O)OCCCC`, the outcome in experiment [1], in experiment [2], in experiment [3], in experiment [4], in experiment [5] and in experiment [6] was inactive. The outcome in experiment [7], in [8] and in [9] was inactive.

`CO[C@H]1/C=C/O[C@@]2(C)Oc3c(C)c(O)c4c(O)c(c(/C=N/N5CCN(C)CC5)c(O)c4c3C2=O)NC(=O)/C(C)=C\C=C\[C@H](C)[C@H](O)[C@@H](C)[C@@H](O)[C@@H](C)[C@H](OC(C)=O)[C@@H]1C`: the result in experiment [1], in experiment [2], in [4], in [5], in experiment [6] and in experiment [7] was inactive. In addition, the result in experiment [8] and in [9] was inactive. Besides, in experiment [3], the AC50 was 4.16 µM (active) and 15.6 µM (active).

Take `Cc1ccc(C(C)C)cc1`: the molecule was classed as inactive in [1], in experiment [3], in experiment [4], in [5], in experiment [6] and in [7]. Besides, the outcome in experiment [8] was inactive.

As to `O=C(OCCCCCCOC(=O)c1ccccc1)c1ccccc1`, the molecule was called inactive in experiment [1], in [2], in experiment [3], in experiment [4], in experiment [5] and in experiment [6]. The result in [7], in experiment [8] and in experiment [9] was inactive.

Consider `CC(C)(C)c1csc(-c2cc3cc(OCc4ccccc4CC(=O)O)ccc3o2)n1`, for which the outcome in experiment [1], in experiment [10] and in experiment [5] was inactive. In addition, the AC50 in experiment [3] is 8.91 µM (active); in [4], 33.4 µM (active); in [6] it was 35.7 µM (active); in experiment [7] it was 20.5 µM (active); in [8], 29.8 µM (active); in experiment [9], 22.4 µM (active).

Consider `O=CCCCC=O`, for which the molecule was classed as inactive in experiment [1], in experiment [2], in experiment [3], in experiment [4] and in experiment [5]. Further, the AC50 in experiment [2] is 73.1 µM (active); in [3], 169 µM (active); in experiment [6] it was 30.3 µM (active); in [7], 33.3 µM (active); in [8], 31.6 µM (active); in [9], 31.4 µM (active).

For `CC1=CC(=O)/C(=C(/C)O)C(=O)O1`, the call in experiment [1], in experiment [10], in experiment [3], in experiment [4], in [5] and in [6] was inactive. The outcome in experiment [7], in experiment [8] and in [9] was inactive.

Take `CCN(Cc1cccc(S(=O)(=O)O)c1)c1ccc(C(=C2C=CC(=[N+](CC)Cc3cccc(S(=O)(=O)O)c3)C=C2)c2ccccc2S(=O)(=O)[O-])cc1`: the outcome in experiment [1], in [2], in [3], in experiment [4], in experiment [5] and in experiment [6] was inactive. The outcome in experiment [7], in [8] and in experiment [9] was inactive.

With `O=C1O[C@H]([C@@H](O)CO)C(O)=C1O`, the molecule was classed as inactive in experiment [1], in [3], in [4], in experiment [5], in experiment [6] and in experiment [7]. Further, the outcome in [8] and in [9] was inactive.

Consider `CC(=O)N1CCN(c2ccc(OC[C@H]3CO[C@](Cn4ccnc4)(c4ccc(Cl)cc4Cl)O3)cc2)CC1`, for which the result in experiment [1], in [2], in [5] and in [8] was inactive. Further, the AC50 in experiment [3] is 24 µM (active); in experiment [4] it was 9.69 µM (active); in [6] it was 31.1 µM (active); in experiment [7], 29.8 µM (active); in experiment [9] it was 33.7 µM (active).

On to `COCC(C)OCC(C)OCC(C)O` (configuration not stated), for which the call in experiment [1], in experiment [2], in experiment [3], in [4], in [5] and in [6] was inactive. Besides, the outcome in [7], in experiment [8] and in experiment [9] was inactive.

In the case of `CC1(C)NC(=O)N(c2ccc([N+](=O)[O-])c(C(F)(F)F)c2)C1=O`, the outcome in experiment [1], in experiment [3], in experiment [4], in [5], in experiment [6] and in [7] was inactive. Also, the result in experiment [8] was inactive. Also, the AC50 in experiment [3] is 68.8 µM (active) and 22 µM (active) and 46 µM (active).

`O=C1c2ccccc2C(=O)N1CCc1noc(-c2ccc(CN3CCCCCC3)s2)n1`: the molecule was classed as inactive in [1], in experiment [2], in experiment [4], in experiment [5], in experiment [6] and in [7]. Also, in [8], the result was inactive. Besides, the AC50 in [3] is 23.1 µM (active).

For `CN(C)C(=O)C1(N2CCCCC2)CCN(CC[C@@]2(c3ccc(Cl)c(Cl)c3)CN(C(=O)c3ccccc3)CCO2)CC1`, the molecule was classed as inactive in [1], in experiment [4] and in [5]. Further, the AC50 is 0.62 µM (active) in experiment [2]; 0.458 µM (active) in [3]; 33.1 µM (active) in [6]; 7.23 µM (active) in experiment [7]; 29.5 µM (active) in experiment [8]; 27.9 µM (active) in experiment [9].

Take `NC(=O)c1nc(-c2cccc(-c3cc(F)ccc3OCC(F)(F)C(F)(F)F)c2)n[nH]1`: the molecule was classed as inactive in [1], in experiment [2] and in experiment [5]. Also, the AC50 in [3] was 8.83 µM (active); in [4], 27.4 µM (active); in [6], 29.7 µM (active); in experiment [7] it was 26.6 µM (active); in experiment [8], 35.7 µM (active); in [9], 37 µM (active).

In the case of `O=c1[nH]sc2ccccc12`, the AC50 in experiment [1] was 45.9 µM (active); in experiment [3], 6.26 µM (active); in [5], 42.6 µM (active); in experiment [6], 8.49 µM (active); in experiment [7] it was 15 µM (active); in experiment [8], 8.74 µM (active). In addition, the AC50 in [9] is 8.99 µM (active). Moreover, the result in [2] and in [4] was inactive.

As for `COc1ccc2cc(S(=O)(=O)N[C@H](CC(=O)N[C@H](Cc3ccc(CN4[C@H](C)CCC[C@@H]4C)cc3)C(=O)N(C)C(C)C)c3ccc4c(c3)OCO4)ccc2c1`, the call in [1] and in experiment [2] was inactive. For the same molecule, the half-maximal activity concentration (AC50) in experiment [3] is 11 µM (active); in experiment [4], 11 µM (active); in experiment [5], 11 µM (active); in [6], 5.1 µM (active); in experiment [7], 19.1 µM (active); in experiment [8], 16.4 µM (active). Moreover, in [9], the AC50 is 11.3 µM (active).

Take `CN(C)c1ccc(C(=C2C=CC(=[N+](C)C)C=C2)c2ccc(N(C)C)cc2)cc1`: the result in experiment [1], in experiment [10] and in experiment [4] was inactive. The AC50 in experiment [3] is 2.43 µM (active); in [5], 1.08 µM (active); in experiment [6], 5.5 µM (active); in experiment [7] it was 0.778 µM (active); in experiment [8] it was 5.56 µM (active); in experiment [9], 1.17 µM (active).

For the molecule `Oc1ccc2ccccc2c1`, the molecule was called inactive in experiment [1], in experiment [2], in [4], in [5], in experiment [6] and in experiment [7]. Further, the result in experiment [8] was inactive. The AC50 in experiment [3] is 15.5 µM (active) and 5.76 µM (active); in [5] it was 180 µM (active); in experiment [9], 15.7 µM (active).

As a reminder, the AC50 is the midpoint of the concentration-response curve, whichever way the signal moves.
